# Laboratory results: the supplement of paper PMC11732987, “Enantioselective OTUD7B fragment discovery through chemoproteomics screening and high-throughput optimisation” (Communications Chemistry, 2025)
# A number with no mark means an inactive call.
# Legend:
# Assay in all cases: log2 ratio of Biotin-Ahx-Ub-VS probe labelling (fragment/DMSO); higher = less target engagement (more negative = stronger competition), active = hit call of the paper (q ≤ 0.05, log2 ratio ≤ -1)
# Details in all cases: compound concentration: 200 uM; treatment time: 3 h
# ALG13 = molecular target: T1, ALG13 (UniProt Q9NP73)
# T1 sequence (whole entry): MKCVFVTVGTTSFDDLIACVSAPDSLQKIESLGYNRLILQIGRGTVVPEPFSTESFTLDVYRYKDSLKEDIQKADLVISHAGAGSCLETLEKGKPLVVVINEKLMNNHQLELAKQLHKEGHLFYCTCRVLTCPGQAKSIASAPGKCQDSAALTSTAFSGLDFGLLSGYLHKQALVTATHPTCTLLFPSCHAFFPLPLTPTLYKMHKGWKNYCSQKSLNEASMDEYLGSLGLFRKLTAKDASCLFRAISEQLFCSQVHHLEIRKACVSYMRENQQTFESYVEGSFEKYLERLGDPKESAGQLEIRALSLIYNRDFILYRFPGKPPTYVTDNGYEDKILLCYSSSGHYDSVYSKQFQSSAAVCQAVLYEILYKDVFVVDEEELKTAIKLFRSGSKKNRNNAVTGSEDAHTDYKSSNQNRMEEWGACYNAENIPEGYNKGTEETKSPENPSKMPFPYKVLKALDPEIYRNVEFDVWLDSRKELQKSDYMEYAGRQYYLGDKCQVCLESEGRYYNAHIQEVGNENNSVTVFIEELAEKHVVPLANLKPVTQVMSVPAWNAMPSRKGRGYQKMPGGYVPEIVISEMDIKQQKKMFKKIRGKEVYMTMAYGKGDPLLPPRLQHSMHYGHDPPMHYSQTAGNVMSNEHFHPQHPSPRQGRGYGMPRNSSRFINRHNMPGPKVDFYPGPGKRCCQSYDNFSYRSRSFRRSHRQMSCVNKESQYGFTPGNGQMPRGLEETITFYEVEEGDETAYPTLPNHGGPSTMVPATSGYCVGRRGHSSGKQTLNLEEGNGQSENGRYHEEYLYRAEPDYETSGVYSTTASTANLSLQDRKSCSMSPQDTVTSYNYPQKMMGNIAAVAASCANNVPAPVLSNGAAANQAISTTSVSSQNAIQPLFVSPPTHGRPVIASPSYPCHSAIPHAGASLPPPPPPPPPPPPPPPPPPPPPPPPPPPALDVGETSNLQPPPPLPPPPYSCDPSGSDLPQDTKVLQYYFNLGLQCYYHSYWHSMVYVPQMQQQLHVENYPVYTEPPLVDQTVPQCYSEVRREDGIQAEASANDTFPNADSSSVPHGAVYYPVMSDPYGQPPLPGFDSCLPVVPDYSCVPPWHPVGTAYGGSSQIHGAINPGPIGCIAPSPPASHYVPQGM
# Outline: (§1)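 The table lists average log2 ratios of fragment over vehicle, from an unpaired t-test on global-median-normalised Spectronaut label-free quantities. Proteins with ≥2 unique peptides were used. Samples were HEK293T lysate (495 µg) treated in triplicate with fragment at 200 µM or vehicle for 3 h, then with Biotin-Ahx-Ub-VS (0.5 µM final) for 1 h, with labelled DUBs NeutrAvidin-enriched and run by diaPASEF LC-MS/MS.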
# ATXN3 = ATXN3 (UniProt P54252)
# Outline: as §1
# BAP1 = molecular target: T2, BAP1 (UniProt Q92560)
# T2 sequence (whole entry): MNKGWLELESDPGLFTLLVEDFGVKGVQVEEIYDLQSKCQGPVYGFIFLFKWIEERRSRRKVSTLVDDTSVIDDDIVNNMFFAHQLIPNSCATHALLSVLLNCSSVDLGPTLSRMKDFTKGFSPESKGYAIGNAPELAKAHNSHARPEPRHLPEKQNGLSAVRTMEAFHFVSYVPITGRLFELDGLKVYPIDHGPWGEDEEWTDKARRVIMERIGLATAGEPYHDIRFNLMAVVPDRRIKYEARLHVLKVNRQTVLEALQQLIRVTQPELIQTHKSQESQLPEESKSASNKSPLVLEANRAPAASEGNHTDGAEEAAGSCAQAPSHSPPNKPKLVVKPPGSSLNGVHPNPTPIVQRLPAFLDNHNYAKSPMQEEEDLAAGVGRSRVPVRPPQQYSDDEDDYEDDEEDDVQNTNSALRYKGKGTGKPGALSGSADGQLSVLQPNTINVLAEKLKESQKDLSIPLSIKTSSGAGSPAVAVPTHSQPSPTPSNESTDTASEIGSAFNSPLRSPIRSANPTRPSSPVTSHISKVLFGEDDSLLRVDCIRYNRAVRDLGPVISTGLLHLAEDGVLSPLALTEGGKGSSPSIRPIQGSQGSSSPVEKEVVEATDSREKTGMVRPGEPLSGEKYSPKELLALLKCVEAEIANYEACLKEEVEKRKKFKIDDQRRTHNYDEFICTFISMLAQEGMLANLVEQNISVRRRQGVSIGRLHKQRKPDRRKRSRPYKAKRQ
# Outline: as §1
# EIF3F = EIF3F (UniProt O00303)
# Outline: as §1
# EIF3H = EIF3H (UniProt O15372)
# Outline: as §1
# FAM105A = molecular target: T3, FAM105A (UniProt Q9NUU6)
# T3 sequence (whole entry): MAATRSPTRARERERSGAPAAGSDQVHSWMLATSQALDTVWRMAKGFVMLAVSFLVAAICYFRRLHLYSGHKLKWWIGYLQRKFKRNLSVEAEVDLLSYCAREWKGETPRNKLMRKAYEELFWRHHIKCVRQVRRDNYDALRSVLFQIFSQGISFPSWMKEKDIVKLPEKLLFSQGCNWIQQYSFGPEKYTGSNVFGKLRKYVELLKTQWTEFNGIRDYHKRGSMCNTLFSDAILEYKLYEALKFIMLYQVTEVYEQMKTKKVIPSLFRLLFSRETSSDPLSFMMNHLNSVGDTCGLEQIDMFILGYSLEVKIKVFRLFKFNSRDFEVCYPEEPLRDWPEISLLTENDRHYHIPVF
# Outline: as §1
# OTUB1 = OTUB1 (UniProt Q96FW1)
# Outline: as §1
# OTUD4 = molecular target: T4, OTUD4 (UniProt Q01804)
# T4 sequence (whole entry): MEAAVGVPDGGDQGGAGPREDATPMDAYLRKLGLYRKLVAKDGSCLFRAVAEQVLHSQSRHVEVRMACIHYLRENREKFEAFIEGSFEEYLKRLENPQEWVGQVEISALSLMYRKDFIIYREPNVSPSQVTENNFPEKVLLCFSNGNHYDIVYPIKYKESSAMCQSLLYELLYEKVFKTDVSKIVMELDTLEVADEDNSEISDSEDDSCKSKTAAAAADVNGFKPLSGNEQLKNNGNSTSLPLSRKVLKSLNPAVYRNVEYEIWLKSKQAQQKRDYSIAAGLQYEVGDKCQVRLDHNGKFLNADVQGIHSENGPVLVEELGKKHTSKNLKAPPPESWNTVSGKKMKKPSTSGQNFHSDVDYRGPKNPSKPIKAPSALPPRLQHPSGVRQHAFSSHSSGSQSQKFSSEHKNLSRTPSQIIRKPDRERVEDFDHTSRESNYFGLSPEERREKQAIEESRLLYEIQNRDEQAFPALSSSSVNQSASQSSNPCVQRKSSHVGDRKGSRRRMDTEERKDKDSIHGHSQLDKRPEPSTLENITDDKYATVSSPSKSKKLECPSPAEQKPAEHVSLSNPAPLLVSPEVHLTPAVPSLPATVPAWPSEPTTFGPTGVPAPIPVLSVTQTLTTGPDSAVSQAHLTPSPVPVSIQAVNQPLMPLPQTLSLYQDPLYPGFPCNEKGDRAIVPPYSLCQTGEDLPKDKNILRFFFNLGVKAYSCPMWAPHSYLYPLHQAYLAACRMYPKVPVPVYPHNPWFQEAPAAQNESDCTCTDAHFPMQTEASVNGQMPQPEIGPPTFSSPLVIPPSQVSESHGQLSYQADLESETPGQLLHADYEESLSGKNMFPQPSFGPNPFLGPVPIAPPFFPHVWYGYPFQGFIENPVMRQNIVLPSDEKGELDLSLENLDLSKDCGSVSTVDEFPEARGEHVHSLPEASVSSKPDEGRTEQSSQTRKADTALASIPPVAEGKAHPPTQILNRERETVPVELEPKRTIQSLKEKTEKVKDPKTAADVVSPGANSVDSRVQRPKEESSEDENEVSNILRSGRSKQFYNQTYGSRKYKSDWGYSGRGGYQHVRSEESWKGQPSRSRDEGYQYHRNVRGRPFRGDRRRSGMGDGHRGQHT
# Outline: as §1
# OTUD5 = molecular target: T5, OTUD5 (UniProt Q96G74)
# T5 sequence (whole entry): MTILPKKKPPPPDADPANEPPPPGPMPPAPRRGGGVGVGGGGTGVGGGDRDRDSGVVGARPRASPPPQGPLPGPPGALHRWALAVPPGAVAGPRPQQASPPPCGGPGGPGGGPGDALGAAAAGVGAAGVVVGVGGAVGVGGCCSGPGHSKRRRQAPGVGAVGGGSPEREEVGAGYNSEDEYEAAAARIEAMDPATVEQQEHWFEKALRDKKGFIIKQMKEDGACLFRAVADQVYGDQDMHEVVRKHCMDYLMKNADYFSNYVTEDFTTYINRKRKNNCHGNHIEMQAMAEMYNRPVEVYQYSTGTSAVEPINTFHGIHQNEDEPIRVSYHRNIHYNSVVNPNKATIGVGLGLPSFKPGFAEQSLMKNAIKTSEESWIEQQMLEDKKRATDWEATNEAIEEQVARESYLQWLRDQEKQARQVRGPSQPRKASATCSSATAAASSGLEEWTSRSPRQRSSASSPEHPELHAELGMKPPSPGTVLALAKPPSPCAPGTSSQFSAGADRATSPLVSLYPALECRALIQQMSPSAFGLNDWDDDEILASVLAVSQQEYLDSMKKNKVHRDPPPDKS
# Outline: as §1
# Sequence of EIF3F (O00303 whole entry): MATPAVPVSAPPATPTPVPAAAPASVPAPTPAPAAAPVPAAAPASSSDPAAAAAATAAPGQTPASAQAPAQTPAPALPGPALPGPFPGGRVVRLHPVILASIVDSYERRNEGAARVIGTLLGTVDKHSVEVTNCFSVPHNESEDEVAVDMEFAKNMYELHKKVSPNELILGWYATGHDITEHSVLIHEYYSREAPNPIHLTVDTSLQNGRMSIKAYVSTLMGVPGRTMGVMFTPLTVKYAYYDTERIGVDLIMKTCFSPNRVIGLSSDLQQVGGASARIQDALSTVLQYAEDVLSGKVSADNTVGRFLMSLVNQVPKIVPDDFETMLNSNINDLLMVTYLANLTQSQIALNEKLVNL
# Sequence of EIF3H (O15372 whole entry): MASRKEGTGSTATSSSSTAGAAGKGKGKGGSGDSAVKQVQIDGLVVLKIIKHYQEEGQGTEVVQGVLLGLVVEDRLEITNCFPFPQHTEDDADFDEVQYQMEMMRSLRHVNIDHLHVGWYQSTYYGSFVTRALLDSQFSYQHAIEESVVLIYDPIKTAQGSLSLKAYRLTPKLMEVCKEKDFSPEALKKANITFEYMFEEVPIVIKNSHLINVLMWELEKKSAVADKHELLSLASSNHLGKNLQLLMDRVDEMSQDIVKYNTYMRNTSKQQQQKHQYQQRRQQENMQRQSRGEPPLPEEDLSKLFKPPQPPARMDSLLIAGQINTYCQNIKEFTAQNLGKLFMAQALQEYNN
# Sequence of ATXN3 (P54252 whole entry): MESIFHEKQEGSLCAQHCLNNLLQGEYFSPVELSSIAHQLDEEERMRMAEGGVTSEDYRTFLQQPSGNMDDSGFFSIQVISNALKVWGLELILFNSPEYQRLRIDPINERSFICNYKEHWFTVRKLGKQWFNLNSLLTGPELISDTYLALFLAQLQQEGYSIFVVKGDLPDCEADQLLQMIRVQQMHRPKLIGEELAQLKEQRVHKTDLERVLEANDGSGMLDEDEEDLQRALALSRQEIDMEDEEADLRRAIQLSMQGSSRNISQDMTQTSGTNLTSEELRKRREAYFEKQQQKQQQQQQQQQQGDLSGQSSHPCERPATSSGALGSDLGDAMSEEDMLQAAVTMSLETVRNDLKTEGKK
# Sequence of OTUB1 (Q96FW1 whole entry): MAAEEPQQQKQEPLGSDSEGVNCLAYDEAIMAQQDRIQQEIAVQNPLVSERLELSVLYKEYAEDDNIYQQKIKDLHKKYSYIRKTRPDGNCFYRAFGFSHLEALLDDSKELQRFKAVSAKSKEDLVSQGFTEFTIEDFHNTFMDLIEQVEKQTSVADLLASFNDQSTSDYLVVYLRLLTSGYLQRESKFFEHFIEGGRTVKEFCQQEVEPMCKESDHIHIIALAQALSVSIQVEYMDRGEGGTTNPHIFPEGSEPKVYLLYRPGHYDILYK
Structure (SMILES),log2 ratio of Biotin-Ahx-Ub-VS probe labelling (ALG13),log2 ratio of Biotin-Ahx-Ub-VS probe labelling (ATXN3),log2 ratio of Biotin-Ahx-Ub-VS probe labelling (BAP1),log2 ratio of Biotin-Ahx-Ub-VS probe labelling (EIF3F),log2 ratio of Biotin-Ahx-Ub-VS probe labelling (EIF3H),log2 ratio of Biotin-Ahx-Ub-VS probe labelling (FAM105A),log2 ratio of Biotin-Ahx-Ub-VS probe labelling (OTUB1),log2 ratio of Biotin-Ahx-Ub-VS probe labelling (OTUD4),log2 ratio of Biotin-Ahx-Ub-VS probe labelling (OTUD5)
CN1c2ccccc2C(NC(=O)CCl)CS1(=O)=O (stereo not drawn),-0.325,-0.142,-2.33 (active),-0.327,0.0135,0.147,-0.0194,-1.65 (active),-0.14
O=C(CCl)NCC(=O)N1CCCC1,0.0112,-0.179,-0.409,-0.198,0.0708,-0.573,-0.202,-0.278,-0.231
